# Data reported in PubChem BioAssay (NCI).
# About 83,000 compounds went through this panel and 20% of them were active in at least one assay; those are over-represented in the sample as a whole.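 How to read the values: 0–100, growth inhibition (40 = 60% inhibited); 0, no net growth; -100 to 0, cell death (-40 = 40% of starting cells died; -100 = all dead).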 Unmarked numbers belong to inactive results. Activity calls are given as the source filed them. The calls were made as follows: active = growth percent below 10; inactive = the rest.
# How the values were obtained:
# Test in all cases: NCI-60 one-dose screen, 48 h (100 = growth as untreated, 0 = no growth, -100 = all killed)
# Conditions in all cases: 10 µM unless noted
# [1] = test system: SK-MEL-2 melanoma
# [2] = test system: EKVX NSCLC
# [3] = test system: SN12C renal
# [4] = test system: UO-31 renal
# [5] = test system: TK-10 renal
# [6] = test system: ACHN renal
# [7] = test system: A498 renal
# [8] = test system: CCRF-CEM leukemia
# [9] = test system: MOLT-4 leukemia
# [10] = test system: SR leukemia
# [11] = test system: RPMI-8226 leukemia
# [12] = test system: OVCAR-8 ovarian
# [13] = test system: OVCAR-5 ovarian
# [14] = test system: OVCAR-4 ovarian
# [15] = test system: SK-OV-3 ovarian
# [16] = test system: IGROV1 ovarian
# [17] = test system: OVCAR-3 ovarian
# [18] = test system: HS 578T breast
# [19] = test system: NCI/ADR-RES ovarian
SMILES,growth [1],growth [2],growth [3],growth [4],growth [5],growth [6],growth [7],growth [8],growth [9],growth [10],growth [11],growth [12],growth [13],growth [14],growth [15],growth [16],growth [17],growth [18],growth [19]
O=C(c1cc(-c2ccc(Cl)cc2)nc2ccccc12)N1N=C(c2ccccc2)CC1c1cc(-c2ccccc2)nn1-c1ccccc1 (configuration not stated),86.4%,81.1%,85.5%,70.4%,131%,73%,92.5%,65.1%,68.7%,73.4%,86.8%,87.1%,89.4%,64.3%,93.8%,60.8%,68.8%,89.3%,81.5%
CCNC(=O)Oc1ccc(/C(=C(/CC)Cc2ccccc2)c2ccc(OCCN3CCOCC3)cc2)cc1,66.2%,38.6%,67.7%,23%,76.2%,59.8%,76.9%,61.7%,10.1%,29.2%,16%,57.8%,94.8%,45.9%,75.5%,59.4%,50.8%,62.5%,49.4%
O=C(N/N=C/c1ccccc1O)c1ccccc1O,61.1%,37.5%,41%,3.31% (active),42.4%,16.7%,99.6%,12.7%,19.3%,17.1%,37.4%,25.1%,55.3%,24.3%,47.7%,24.3%,39.8%,,21%
CC(=S)Nc1ccccc1,97.3%,87.3%,92.9%,81.5%,109%,97.4%,103%,102%,103%,103%,99.7%,94.5%,99.8%,95.4%,87.6%,89.8%,101%,98.7%,100%
O=[N+]([O-])c1cccc2cc(S(=O)(=O)O)ccc12,101%,96.2%,98%,92.2%,94%,112%,115%,94.6%,85.5%,103%,99%,98.9%,107%,114%,95.1%,104%,99.8%,107%,101%
Cc1ccc2oc(=O)cc(C3C(C#N)=C(N)Oc4c3ccc3ccccc43)c2c1 (configuration not stated),66.2%,77.6%,92.6%,72.3%,91.9%,99%,89.1%,81.9%,46.3%,27.6%,70.2%,85.8%,99.3%,87.8%,88.1%,75.6%,75.6%,85.5%,62.9%
CCCCNC(=O)Oc1ccc(/C(=C(/CC)Cc2ccccc2)c2ccc(OCCCN(C)C)cc2)cc1,86.8%,67.5%,82.8%,60.5%,91.9%,92.5%,76.2%,77.1%,63.4%,22%,42.8%,87%,85.6%,74.8%,97.6%,71.1%,85.2%,84.4%,87.2%
CSc1nc(N)nc2c1ncn2C,92.3%,94.2%,97.6%,94.6%,93.5%,106%,119%,98.3%,87.6%,91.7%,96.4%,106%,100%,103%,90.4%,106%,100%,106%,98.8%
O=C1OC(=O)C2C3CC(c4ccccc43)C12 (configuration not stated),125%,99.3%,113%,76.2%,123%,90.1%,110%,98.8%,104%,104%,99.7%,92.4%,85.5%,112%,95.8%,109%,125%,,112%
COc1ccc(-c2coc3c(CO)c(O)ccc3c2=O)cc1,19.2%,72.1%,10.1%,24.3%,75.2%,20.8%,68.6%,45.2%,91.3%,25.5%,36.6%,73.6%,102%,75.6%,84.7%,61.2%,9.94% (active),57.2%,86.3%
Cc1cc2nc(-c3c(N)ncc(C#N)c3-c3ccc(Cl)cc3)[nH]c2cc1C,59.9%,63.7%,76.5%,77.8%,41.5%,67.7%,44.1%,54.5%,73.3%,49.4%,56%,38.4%,83.2%,56.1%,75.9%,46%,21.8%,,53.9%
c1ccc2nc(Cn3cc[n+](Cc4ccc5ccccc5n4)c3)ccc2c1,55%,88.3%,40.5%,88%,98.3%,102%,90.7%,80%,65.4%,47.8%,29.6%,76.2%,86.9%,33.7%,86.9%,68.3%,52%,75.3%,107%
CCCCn1c(-c2cccc(OC)c2)nc2cc(OC)c(OC)cc2c1=O,101%,70.8%,98.1%,80.6%,215%,97.8%,110%,-22.6% (active),69.8%,75.1%,58.9%,118%,101%,108%,119%,89.2%,113%,104%,94.2%
O=C(C[n+]1cccc(Br)c1)c1ccc2c(c1)CCCC2,102%,94.8%,104%,90.1%,105%,108%,106%,102%,86.2%,99.3%,96%,108%,96.2%,114%,89.7%,101%,99.9%,105%,102%
O=C(Cn1c2ccccc2c2ccncc21)N/N=C/c1c[nH]c2ccccc12,95.3%,91.2%,38.8%,103%,113%,77.7%,104%,43.8%,53.4%,40.6%,-27.7% (active),40.9%,107%,-60% (active),107%,89.2%,18.3%,53.2%,94.6%
Cc1ccccc1C[P+](c1ccccc1)(c1ccccc1)c1ccccc1,2.07% (active),29.5%,40.5%,76.6%,36.1%,71%,89.5%,24.9%,35.7%,22.2%,10%,18.7%,55.2%,3.27% (active),42.6%,20%,1.98% (active),,114%
Nc1nc(Nc2ccc(OCc3cccc(F)c3)cc2)c2c(n1)[nH]c1ccc(O)cc12,-63% (active),10.5%,-69.3% (active),-93.5% (active),-9.4% (active),-26.8% (active),75.9%,-9.7% (active),-28% (active),-48.3% (active),-37.5% (active),-61.7% (active),0.474% (active),-62.2% (active),-1.21% (active),-21.8% (active),-86.4% (active),-21.9% (active),32.3%

SMILES,growth [1],growth [2],growth [3],growth [4],growth [5],growth [6],growth [7],growth [8],growth [9],growth [10],growth [11],growth [12],growth [13],growth [14],growth [15],growth [16],growth [17],growth [18],growth [19]
COc1cccc(/C=N/C(=S)NC2(C)C3CCC(C3)C2(C)C)c1O (configuration not stated),82.1%,102%,100%,53%,85.9%,69.9%,73.2%,57.3%,63.8%,38.4%,73.5%,85.4%,102%,45.5%,102%,64.3%,73.2%,,83.7%
N#CC(C#N)=C(C#N)c1c[nH]c2ccccc12,90.9%,73%,79%,63.9%,98.9%,73.4%,101%,65.5%,75.7%,58.1%,68.4%,87.7%,102%,73.5%,82.7%,75.2%,74.7%,87.7%,96.1%
COc1ccc(SC2c3ccc(O)cc3Oc3nc(N)c(C#N)c(N)c32)cc1 (configuration not stated),98.1%,79%,54.3%,71.1%,73%,97.7%,84.7%,31.8%,67.7%,59.9%,96.7%,98%,129%,92.9%,120%,74.3%,88.1%,94.4%,98.8%
Cc1ccc(-c2cc(-c3nnc(SCC(=O)c4ccccc4)o3)c3ccccc3n2)cc1,90.7%,83.4%,101%,74.6%,61.8%,93.9%,77%,100%,95.2%,77.4%,106%,100%,92%,86%,106%,94.1%,97.7%,101%,91.9%
COc1ccccc1S(=O)(=O)Nc1ccc2c3c(cc(-c4ccoc4)nc13)C(=O)N2C,74.8%,66.4%,82.3%,39.9%,37.5%,70.6%,71.7%,76.5%,75.8%,59.2%,15.5%,70.5%,76.3%,55.1%,59.3%,62%,74%,56.2%,55.1%
Clc1ccc2c(NCCNc3nc(Cl)nc4ccccc34)ccnc2c1,-73.2% (active),-9.06% (active),-76.6% (active),-95.6% (active),-79.3% (active),-97.7% (active),92.3%,-58.7% (active),-52.4% (active),-27.3% (active),-50.7% (active),-62.5% (active),-49.9% (active),-72% (active),-80.4% (active),-85% (active),-78% (active),-41.9% (active),38.5%
O=[N+]([O-])c1ccc(NS(=O)(=O)c2ccccc2)c2ccccc12,12.1%,38.2%,44.5%,25.5%,53.1%,63.6%,35.9%,40.3%,38%,51.6%,11.7%,63.1%,84.4%,40.6%,34.7%,30.2%,25.5%,48%,51%
COc1cc2ncnc(Oc3ccc(NC(=O)Nc4ccc(CN5CCOCC5)c(C(F)(F)F)c4)c4ccccc34)c2cc1OC,52.1%,16%,8.87% (active),-11.9% (active),12.7%,-3.27% (active),-11.3% (active),20.1%,-20.7% (active),17.1%,-20.4% (active),18.9%,50.1%,13.7%,-6.16% (active),6.05% (active),31.9%,45.5%,21.8%
C=C1C(=O)O[C@H]2[C@H]1CC/C(COC(=O)c1cccc3ccccc13)=C\CC[C@@]1(C)O[C@@H]21,-65.6% (active),-81.9% (active),-55.3% (active),-100% (active),-73.1% (active),-100% (active),82.2%,-19% (active),-15.1% (active),-31.4% (active),-40.5% (active),-42.8% (active),-47.9% (active),-38.9% (active),84.3%,-68.5% (active),-86.5% (active),2.83% (active),-28.4% (active)
COC(=O)CCCNS(=O)(=O)c1cc(C(=O)Nc2ccc(NC(=O)c3cc(S(=O)(=O)NCCCC(=O)OC)c(O)c(O)c3O)cc2)c(O)c(O)c1O,98.6%,84.3%,85.3%,82.9%,94.9%,109%,104%,58.6%,87.6%,70.4%,96%,73.6%,107%,98.3%,83.8%,100%,102%,100%,94.2%
Nc1nc(Cl)c2c(C(F)(F)F)cn(CC3CCNCC3)c2n1,87.9%,88.8%,85.7%,91.6%,91.5%,104%,107%,51.9%,45.8%,-38.7% (active),83.7%,-16.3% (active),110%,101%,107%,-62.8% (active),94.7%,88.7%,109%
C[C@H]1C=C(C[C@@H](O)CC#CC#CCCCCC[C@@H](O)[C@H]2CCC(=O)O2)C(=O)O1,118%,96.7%,105%,81.2%,115%,103%,107%,106%,114%,121%,114%,110%,95.6%,105%,95.5%,54.1%,,117%,95.5%
COc1ccc2c(c1)/C(=C/c1c(-c3cc(OC)c(OC)c(OC)c3Br)nc3sccn13)C(=O)N2,87.3%,84.6%,120%,83.3%,118%,86.5%,108%,81%,73.2%,95.1%,85.9%,99.6%,105%,100%,96.6%,45.7%,,83.2%,92.2%
O=C(N/N=C1\SCC(=O)N1c1ccccc1)c1cc(-c2cc3ccccc3o2)nn1-c1ccccc1,103%,96.7%,122%,118%,112%,91%,103%,-84.9% (active),87%,107%,66.4%,107%,112%,110%,116%,98.9%,,109%,108%
Nc1nc(Cl)cc(NCCCCNc2cc(Cl)nc(N)n2)n1,87.6%,102%,126%,96.5%,111%,107%,174%,84.5%,94.8%,98.9%,96.4%,99.5%,94.9%,104%,113%,-19.9% (active),,126%,107%
COc1ccc(-c2c(C#N)cnc(N)c2-c2nc3cc(C)c(C)cc3[nH]2)cc1,41.4%,63%,80.7%,83.9%,48.6%,53.2%,82.9%,90.5%,104%,20.2%,81.3%,43.6%,102%,50.7%,46%,36.4%,55.7%,,50.2%
